Test results as given in PubChem BioAssay (Tox21).
Records with an inconclusive call do not appear. Entries that show only a call come without a potency. Activity calls are given as the source filed them. Calls follow the shape of the dose curve; as a rule, active = well fitted activation curve with a large enough effect in the repeat runs; inconclusive = weak or mixed curves; inactive = flat fitted curve, though single readings scatter.

Test: A CellTox Green Cytotoxicity Assay to monitor cytotoxicity in HepG2 cells - 24 hour (AID 1224878); also: nearly all actives have a fitted effect of over 45% in size
Settings: CellTox Green fluorescence; series mostly up to 76.8 µM
Source text: National Center for Advancing Translational Sciences [NCATS]
NIH Chemical Genomics Center [NCGC]
U.S. Environmental Protection Agency [EPA]
National Institutes of Environmental Health Sciences [NIEHS]
National Toxicology Program [NTP]
Cell-based models are critical for drug discovery. Determining the natural cytotoxic effects resulting from test compounds is an essential research activity. A CellTox Green Cytotoxicity Assay to monitor cytotoxicity in real time of continues cell culture during 40 hours of the compound treatment was used to screen Tox21 10K library compounds in HepG2 cells. CellTox Green Cytotoxicity Assay is a nonlytic, homogeneous, biofluorescent method to measure cytotoxicity in cell culture after experimental manipulation. The assay system uses a proprietary asymmetric cyanine dye that is excluded from viable cells but preferentially stains the dead cell's DNA. […] Viable cells produce no appreciable increases in fluorescence. Therefore, the fluorescence signal produced by the binding interaction with dead cell DNA is proportional to cytotoxicity.
The mixture of HepG2 cell suspension and reagents were dispensed at 600cells/6 ul/well in 1536-well tissue culture treated black solid bottom plates using a Multidrop dispenser. After the assay plates were incubated at a 37 C/5% CO2 incubator for 5 hours, 23 nL of compounds dissolved in DMSO, positive and negative controls was transferred to the assay plate by a pintool work station. The plates were incubated at 37 C for 40 hours. The fluorescence intensity were measured at 0h, 8h, 16h, 24h, 32h and 40h time points using ViewLux plate reader during compound treatment.
For `CC(O)CCl` (stereo not given), the Potency was “inactive”.
In the case of `CS(=O)(=O)c1ccc(C(=O)C2C(=O)CCCC2=O)c(Cl)c1COCC(F)(F)F`, the Potency is reported as “inactive”.
With `O=c1[nH]c2ccccc2n1C1CCNCC1` the Potency was “inactive”.
For `BrCc1ccc(Br)cc1`, the Potency was “inactive”.
In the case of `COc1ccc(C=O)cc1O`, the Potency is reported as “inactive”.
In the case of `O=S1(=O)OCCO1`, the Potency is reported as “inactive”.
With `CC(C)(C)c1cc(O)ccc1O` the Potency was “inactive”.
With `O=P(O)(O)c1ccccc1` the Potency was “inactive”.
With `CC(C)(N)Cc1ccc(Cl)cc1` the Potency was “inactive”.
In the case of `ClCCCCl`, the Potency is reported as “inactive”.
With `N=C(N)[Se]` the Potency was “inactive”.
With `C=CC=O` the Potency was “inactive”.
For `CCCCCCC1CCOC1=O` (stereo not given), the Potency was “inactive”.
With `CC(Cc1ccccc1)NCCn1cnc2c1c(=O)n(C)c(=O)n2C` (stereo not given) the Potency was “inactive”.
With `C=CCN1CC[C@]23CCCC[C@H]2[C@H]1Cc1ccc(O)cc13` the Potency was “inactive”.
For `CN(C)C(=O)Oc1cc(OC(=O)N(C)C)cc(C(O)CNC(C)(C)C)c1` (stereo not given), the Potency was “inactive”.
In the case of `CCCCCCCCSC(=O)Oc1cc(Cl)nnc1-c1ccccc1`, the Potency is reported as “inactive”.
For `Oc1ccc2c3c1O[C@H]1[C@@H](O)C=C[C@H]4[C@@H](C2)NCC[C@@]341`, the Potency was “inactive”.
In the case of `CC(C)(C)NC[C@H](O)c1ccc(O)cc1Cl`, the Potency is reported as “inactive”.
In the case of `COC1=CC(=O)O[C@@H](/C=C/c2ccccc2)C1`, the Potency is reported as “inactive”.
In the case of `NCCOS(=O)(=O)O`, the Potency is reported as “inactive”.
In the case of `CC(C)(N)Cc1ccccc1Cl`, the Potency is reported as “inactive”.
In the case of `O=CCCl`, the Potency is reported as “inactive”.
With `CCN[C@H](C)Cc1cccc(C(F)(F)F)c1` the Potency was “inactive”.
In the case of `ClC1=C(Cl)C2(Cl)C(CBr)CC1(Cl)C2(Cl)Cl` (stereo not given), the Potency is reported as “inactive”.
With `N[C@@H]1C[C@H]1c1ccccc1` the Potency was “inactive”.
In the case of `C/C=C/CC#N`, the Potency is reported as “inactive”.
In the case of `CCC(C)C(C)(COC(N)=O)COC(N)=O` (stereo not given), the Potency is reported as “inactive”.
For `O=C(Cl)OCc1ccccc1`, the Potency was “inactive”.
With `CCNc1nc(NCC)nc(SC)n1` the Potency was “inactive”.
For `CCC(C(N)=O)N1CCCC1=O` (stereo not given), the Potency was “inactive”.
In the case of `CCC1(c2ccccc2)CCC(=O)NC1=O` (stereo not given), the Potency is reported as “inactive”.
For `Cc1ccc(S(=O)(=O)N[C@@H](CCCCN)C(=O)CCl)cc1`, the Potency was “inactive”.
For `COc1ccc2c(C(=O)c3ccc(Cl)cc3)c(C)n(CC(=O)O)c2c1`, the Potency was “inactive”.
With `CC(=O)OCC1=C(C(=O)O)N2C(=O)[C@@H](N)[C@H]2SC1` the cytotoxicity was 0.21% [at 15.8 µM] (inactive).
For `C=C(Cl)CCl`, the Potency was “inactive”.
For `C(COCC1CO1)OCC1CO1` (stereo not given), the Potency was “inactive”.
For `CCCN1CCC[C@@H]2Cc3[nH]ncc3C[C@H]21`, the Potency was “inactive”.
In the case of `C1CN2CCC1CC2`, the Potency is reported as “inactive”.
In the case of `CCOC(=O)CCl`, the Potency is reported as “inactive”.
